Active and inactive are the calls of the source. The calls were made as follows: active = hit-call score of the fitted dose curve at least 0.9, where 1 is the maximum; inactive = score below 0.9.

Usually AC50 stands for the concentration giving half of the maximal activity seen.

Read-out in this assay: solute carrier (SLC22A1), SLC22A1 (gene 6580)
As to the kind of experiment: LTEA_HepaRG_SLC22A1: Life Technologies and Expression Analysis (LTEA) Assay for solute carrier (SLC22A1) using HepaRG (AID 2283524).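 As to AC50: TaqMan qRT-PCR normalized to ACTB GAPDH and POLR2A housekeeping genes.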 The following applies: mRNA level, 48 h; actives raise or lower the signal. The procedure: LTEA_HepaRG is a cell based, multiplexed-readout assay that uses HepaRG, a human liver cell line, with measurements taken at 48 hours after chemical dosing on a 96-well plate.LTEA_HepaRG_SLC22A1 is one of 102 assay component(s) measured in the LTEA HepaRG cell culture assay. It is a marker of NR mediated transport.Data from the assay component LTEA_HepaRG_SLC22A1 was analyzed into 1 endpoint. This assay endpoint, LTEA_HepaRG_SLC22A1, was analyzed with bidirectional fitting relative to DMSO as the negative control and baseline of activity. Using a type of inducible reporter, measures of mRNA induction for gain or loss-of-signal activity can be used to understand regulation of transcription factor activity. To generalize the intended target to other relatable targets, this assay endpoint is annotated to the transporter intended target family, where the subfamily is organic cation transporter.
A total of 1060 chemcials from the ToxCast library were tested in eight-point concentration-response experiments. Cell culture and cytotoxicity assays were conducted at Thermo Fisher Scientific's Custom Services facility (Madison, WI). A single lot of human HepaRG cells (Thermo Fisher Scientific, Frederick, MD) was used for the cell culture experiments. 96-well format collagen type I coated plates of human HepaRG cells were prepared using established methods. Briefly, cryopreserved HepaRG cells were thawed, plated at a density of approximately 100,000 cells/well in HepaRG Thaw, Plate, and General Purpose media (HPRG770, Thermo Fisher Scientific), and incubated for 48 hours. 0.5% DMSO was selected as vehicle control to balance the requisite need of DMSO in HepaRG cultures to maintain differentiation (for example, baseline metabolism, proportions of hepatocytes vs. cholangiocytes), while enabling further hepatic receptor pathway activation (for example, PXR and CAR) in response to chemical exposure. 48 hours after plating, the culture medium was replaced with HepaRG Serum-Free Incudtion Media. Cells were exposed to each test chemical in duplicate and maintained in CO2 incubators for another 48 hours. Chemical plates were thawed to room temperature and 200x concentrations of treatment groups were prepared. 8-point conentration-reponse curves were made with the highest exposure at 100 uM, followed by half-log dilutions, all in 0.5% DMSO. Each test plate contained variouse controls, induction positive controls (1mM phenobarbital), cytotoxicity positive controls ([…] aflatoxin B1), vehicle controls (0.5% DMSO), and total lysis controls (0.5% DMSO). Cell morphology images were taken using an Essen IncuCyte FLR automated microscope, with six 96-well plates imaged in about 24 minutes. Images were captured and exported and JPEG files. Spent culture media was transfered to black-well plates for the LDH assay, and remaining media was sorted at -80 C for later use. Cells were treated with RLT buffer and frozen until shipped for gene expression analysis. Total RNA was isolated from the cell suspension in 75 uL of Buffer RLT (Qiagen, Germantown, MD 20874) by Quintiles/Expression Analysis (Durham, NC) using a custom isolation procedure. Total RNA from each plate well was transferred to a preamplification plate. Fluidigm's 96.96 Dynamic ArrayTM (Fluidigm, Amsterdam, the Netherlands) technology was used for gene expression analyses by quantitative reverse transcription polymerase chain reaction (qRT-PCR, performed by Quintiles/Expression Analysis, Durham, NC)89. Standard TaqManTM Assays (Applied Biosystems/ThermoFisher Scientific, Foster City, CA) were used to assess the expression of 93 genes selected based on their selectivity and sensitivity to important hepatic receptors known to be modulated by environmental chemicals; importance in human hepatocyte functionality; and hepatotoxicity. […]
With `O=P(Oc1ccccc1)(Oc1ccccc1)Oc1ccccc1`, the AC50 is 50 µM (active). Consider `CCNc1nc(Cl)nc(NC(C)(C)C)n1`, for which the molecule was classed as inactive. As to `CCCCCCCc1ccc(O)cc1`, the call was inactive. As for `CSC(C)(C)C=NO`, the outcome was inactive. Still for that read-out and setting: in the case of `CCOP(=S)(Oc1ccc([N+](=O)[O-])cc1)c1ccccc1` (stereo not given) it was “inactive”; in that of `OCC1CO1` (stereo not given), “inactive”; in that of `c1ccc2c(c1)Nc1ccccc1S2`, “inactive”. Same read-out and setting: in the case of `CCCCN(CCCC)N=O` it was “inactive”. On the same count and under the same terms, with `c1ccc(OP(Oc2ccccc2)Oc2ccccc2)cc1` the entry was “inactive”; with `CCCCN(CCCC)SN(C)C(=O)Oc1cccc2c1OC(C)(C)C2`, “inactive”. Take `Cc1ccc(O)cc1C`: the result was inactive.

Turning to `CCOS(=O)(=O)OCC`, the molecule was classed as inactive.

On to `O=P1(N(CCCl)CCCl)NCCCO1` (stereo not given), for which the result was inactive. On to `c1nc[nH]n1`, for which the outcome was inactive.

As for `Nc1ccc2ccccc2c1`, the call was inactive. Still for that read-out and setting: in the case of `ClC(Cl)c1ccccc1` it was “inactive”; in that of `CC(Cc1ccc(OCC(=O)O)cc1)NCC(O)c1csc(C(F)(F)F)n1` (stereo not given), “inactive”.

For the molecule `Nc1ccc(Cl)cc1`, the call was inactive. On the same count and under the same terms, with `Cc1ccc([N+](=O)[O-])cc1C` the entry was “inactive”; with `O=C(O)C(Cl)Cl`, “inactive”; with `CC(C)(C)OOC(C)(C)C`, “inactive”. Same read-out and setting: with `Cc1ccc(N)cc1N` the entry was “inactive”; with `CC(Cl)(Cl)C(=O)O`, “inactive”.

In the case of `CN(C)C(=O)Cl`, the outcome was inactive. With `ClC1=C(Cl)C2(Cl)C3C(Cl)C(Cl)CC3C1(Cl)C2(Cl)Cl` (stereo not given), the result was inactive. On the same count and under the same terms, with `CCOP(=S)(OCC)SCSCC` the entry was “inactive”; with `[N-]=[N+]=[N-]`, “inactive”. For the molecule `CCCN(CCC)c1c([N+](=O)[O-])cc(C(C)C)cc1[N+](=O)[O-]`, the AC50 is 77.4 µM (active). Take `Nc1cc2c3c(c1)C(c1ccccc1)=N[C@@H](NC(=O)c1cccnc1)C(=O)N3CC2`: the molecule was called inactive. The same measure, in the same setting: with `O=C(O)C1C(C(=O)O)C2(Cl)C(Cl)=C(Cl)C1(Cl)C2(Cl)Cl` (stereo not given) the entry was “inactive”.

Take `c1cc2c3c(cccc3c1)CC2`: the outcome was inactive.

On to `Cc1cccc(N)c1`, for which the molecule was called inactive. On the same count and under the same terms, with `CC(C)(C)c1ccc(O)cc1` the entry was “inactive”. On the same count and under the same terms, with `CCN(CC)c1ccccc1` the entry was “inactive”. The same measure, in the same setting: with `CCC(C)(C)c1ccc(O)cc1` the entry was “inactive”; with `CCC1(c2ccccc2)C(=O)N=C(O)NC1=O` (stereo not given), “inactive”; with `CCOC(=O)c1ccccc1C(=O)OCC`, “inactive”. For `O=[N+]([O-])c1ccccc1`, the call was inactive. On to `CCCCc1ccccc1`, for which the molecule was classed as inactive. Still for that read-out and setting: with `CCOc1ccc(C(C)(C)COCc2cccc(Oc3ccccc3)c2)cc1` the entry was “inactive”.

The record behind these values is PubChem BioAssay (EPA / NIEHS).
